Measurements reported in publication PMC11006913.
Substitutions are numbered along the chain they refer to.

Legend:
Assay in all cases: PBM; 200 nM protein, PBS
Conditions in all cases: dsDNA, one strand shown
SIX6 [1] = target: T1, SIX6 (Homo sapiens, UniProt O95475 114-200, L167I)
T1 sequence: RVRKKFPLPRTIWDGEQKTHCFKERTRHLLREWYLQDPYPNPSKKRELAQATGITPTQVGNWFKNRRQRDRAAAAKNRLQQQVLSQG

SIX6 [2] = target: T2, SIX6 (Homo sapiens, UniProt O95475 114-200, L143V)
T2 sequence: T1 sequence with L30V, I54L

SIX6 [3] = target: T3, SIX6 (Homo sapiens, UniProt O95475 114-200, H141N)
T3 sequence: T1 sequence with H28N, I54L

SIX6 [4] = target: T4, SIX6 (Homo sapiens, UniProt O95475 114-200, T165P)
T4 sequence: T1 sequence with T52P, I54L

SIX6 [5] = target: T5, SIX6 (Homo sapiens, UniProt O95475 114-200, L167M)
T5 sequence: T1 sequence with I54M

SIX6 [6] = target: T6, SIX6 (Homo sapiens, UniProt O95475 114-200, L143M)
T6 sequence: T1 sequence with L30M, I54L

SIX6 [7] = target: T7, SIX6 (Homo sapiens, UniProt O95475 114-200, L143I)
T7 sequence: T1 sequence with L30I, I54L

SIX6 [8] = target: T8, SIX6 (Homo sapiens, UniProt O95475 114-200, T165G)
T8 sequence: T1 sequence with T52G, I54L

SIX6 [9] = target: T9, SIX6 (Homo sapiens, UniProt O95475 114-200, T139Q)
T9 sequence: T1 sequence with T26Q, I54L

SIX6 [10] = target: T10, SIX6 (Homo sapiens, UniProt O95475 114-200, T165A)
T10 sequence: T1 sequence with T52A, I54L

SIX6 [11] = target: T11, SIX6 (Homo sapiens, UniProt O95475 114-200, L167V)
T11 sequence: T1 sequence with I54V

SIX6 [12] = target: T12, SIX6 (Homo sapiens, UniProt O95475 114-200)
T12 sequence: T1 sequence with I54L

SIX6 [13] = target: T13, SIX6 (Homo sapiens, UniProt O95475 114-200, T165I)
T13 sequence: T1 sequence with T52I, I54L

Sequence	binding signal (SIX6 [1])	binding signal (SIX6 [2])	binding signal (SIX6 [3])	binding signal (SIX6 [4])	binding signal (SIX6 [5])	binding signal (SIX6 [6])	binding signal (SIX6 [7])	binding signal (SIX6 [8])	binding signal (SIX6 [9])	binding signal (SIX6 [10])	binding signal (SIX6 [11])	binding signal (SIX6 [12])	binding signal (SIX6 [13])
CAGTATCA	11.2 upbm affinity estimate (log intensity, higher = more binding, comparable within an allelic series)	10.2 upbm affinity estimate (log intensity, higher = more binding, comparable within an allelic series)	11.1 upbm affinity estimate (log intensity, higher = more binding, comparable within an allelic series)	9.69 upbm affinity estimate (log intensity, higher = more binding, comparable within an allelic series)	10.5 upbm affinity estimate (log intensity, higher = more binding, comparable within an allelic series)	10.7 upbm affinity estimate (log intensity, higher = more binding, comparable within an allelic series)	10.3 upbm affinity estimate (log intensity, higher = more binding, comparable within an allelic series)	11.2 upbm affinity estimate (log intensity, higher = more binding, comparable within an allelic series)	11 upbm affinity estimate (log intensity, higher = more binding, comparable within an allelic series)	11.1 upbm affinity estimate (log intensity, higher = more binding, comparable within an allelic series)	10.9 upbm affinity estimate (log intensity, higher = more binding, comparable within an allelic series)	10.9 upbm affinity estimate (log intensity, higher = more binding, comparable within an allelic series)	10.9 upbm affinity estimate (log intensity, higher = more binding, comparable within an allelic series)
CGGCGGAA	8.84 upbm affinity estimate (log intensity, higher = more binding, comparable within an allelic series)	8.9 upbm affinity estimate (log intensity, higher = more binding, comparable within an allelic series)	8.85 upbm affinity estimate (log intensity, higher = more binding, comparable within an allelic series)	9.07 upbm affinity estimate (log intensity, higher = more binding, comparable within an allelic series)	8.95 upbm affinity estimate (log intensity, higher = more binding, comparable within an allelic series)	8.9 upbm affinity estimate (log intensity, higher = more binding, comparable within an allelic series)	8.96 upbm affinity estimate (log intensity, higher = more binding, comparable within an allelic series)	9.04 upbm affinity estimate (log intensity, higher = more binding, comparable within an allelic series)	8.95 upbm affinity estimate (log intensity, higher = more binding, comparable within an allelic series)	8.82 upbm affinity estimate (log intensity, higher = more binding, comparable within an allelic series)	8.8 upbm affinity estimate (log intensity, higher = more binding, comparable within an allelic series)	8.95 upbm affinity estimate (log intensity, higher = more binding, comparable within an allelic series)	8.9 upbm affinity estimate (log intensity, higher = more binding, comparable within an allelic series)
AGGATATC	11.1 upbm affinity estimate (log intensity, higher = more binding, comparable within an allelic series)	10.2 upbm affinity estimate (log intensity, higher = more binding, comparable within an allelic series)	11.1 upbm affinity estimate (log intensity, higher = more binding, comparable within an allelic series)	9.73 upbm affinity estimate (log intensity, higher = more binding, comparable within an allelic series)	10.7 upbm affinity estimate (log intensity, higher = more binding, comparable within an allelic series)	10.9 upbm affinity estimate (log intensity, higher = more binding, comparable within an allelic series)	10.3 upbm affinity estimate (log intensity, higher = more binding, comparable within an allelic series)	11.2 upbm affinity estimate (log intensity, higher = more binding, comparable within an allelic series)	11.1 upbm affinity estimate (log intensity, higher = more binding, comparable within an allelic series)	11.1 upbm affinity estimate (log intensity, higher = more binding, comparable within an allelic series)	10.9 upbm affinity estimate (log intensity, higher = more binding, comparable within an allelic series)	10.9 upbm affinity estimate (log intensity, higher = more binding, comparable within an allelic series)	10.9 upbm affinity estimate (log intensity, higher = more binding, comparable within an allelic series)
GATATCCA	11.1 upbm affinity estimate (log intensity, higher = more binding, comparable within an allelic series)	10.3 upbm affinity estimate (log intensity, higher = more binding, comparable within an allelic series)	11 upbm affinity estimate (log intensity, higher = more binding, comparable within an allelic series)	9.81 upbm affinity estimate (log intensity, higher = more binding, comparable within an allelic series)	10.7 upbm affinity estimate (log intensity, higher = more binding, comparable within an allelic series)	10.9 upbm affinity estimate (log intensity, higher = more binding, comparable within an allelic series)	10.3 upbm affinity estimate (log intensity, higher = more binding, comparable within an allelic series)	11.1 upbm affinity estimate (log intensity, higher = more binding, comparable within an allelic series)	11 upbm affinity estimate (log intensity, higher = more binding, comparable within an allelic series)	11 upbm affinity estimate (log intensity, higher = more binding, comparable within an allelic series)	10.9 upbm affinity estimate (log intensity, higher = more binding, comparable within an allelic series)	10.9 upbm affinity estimate (log intensity, higher = more binding, comparable within an allelic series)	10.8 upbm affinity estimate (log intensity, higher = more binding, comparable within an allelic series)
CGCACTCC	8.92 upbm affinity estimate (log intensity, higher = more binding, comparable within an allelic series)	8.98 upbm affinity estimate (log intensity, higher = more binding, comparable within an allelic series)	8.96 upbm affinity estimate (log intensity, higher = more binding, comparable within an allelic series)	9.15 upbm affinity estimate (log intensity, higher = more binding, comparable within an allelic series)	8.96 upbm affinity estimate (log intensity, higher = more binding, comparable within an allelic series)	8.9 upbm affinity estimate (log intensity, higher = more binding, comparable within an allelic series)	9.01 upbm affinity estimate (log intensity, higher = more binding, comparable within an allelic series)	9.09 upbm affinity estimate (log intensity, higher = more binding, comparable within an allelic series)	9 upbm affinity estimate (log intensity, higher = more binding, comparable within an allelic series)	9.06 upbm affinity estimate (log intensity, higher = more binding, comparable within an allelic series)	8.95 upbm affinity estimate (log intensity, higher = more binding, comparable within an allelic series)	9.04 upbm affinity estimate (log intensity, higher = more binding, comparable within an allelic series)	8.97 upbm affinity estimate (log intensity, higher = more binding, comparable within an allelic series)
GTATCACA	11.4 upbm affinity estimate (log intensity, higher = more binding, comparable within an allelic series)	10.4 upbm affinity estimate (log intensity, higher = more binding, comparable within an allelic series)	11.4 upbm affinity estimate (log intensity, higher = more binding, comparable within an allelic series)	9.83 upbm affinity estimate (log intensity, higher = more binding, comparable within an allelic series)	10.8 upbm affinity estimate (log intensity, higher = more binding, comparable within an allelic series)	11.2 upbm affinity estimate (log intensity, higher = more binding, comparable within an allelic series)	10.5 upbm affinity estimate (log intensity, higher = more binding, comparable within an allelic series)	11.6 upbm affinity estimate (log intensity, higher = more binding, comparable within an allelic series)	11.4 upbm affinity estimate (log intensity, higher = more binding, comparable within an allelic series)	11.4 upbm affinity estimate (log intensity, higher = more binding, comparable within an allelic series)	11.2 upbm affinity estimate (log intensity, higher = more binding, comparable within an allelic series)	11.2 upbm affinity estimate (log intensity, higher = more binding, comparable within an allelic series)	11.2 upbm affinity estimate (log intensity, higher = more binding, comparable within an allelic series)
